Results reported in PubChem BioAssay (NCATS).
Inconclusive results are not listed. A call without a number means that no potency is given here. The source made the active and inactive calls. Calls follow the shape of the dose curve; as a rule, active = well fitted inhibition curve with a large enough effect; inconclusive = small, poorly fitted or top-dose-only effect; inactive = flat fitted curve, though single readings scatter.
Potency is read from the fitted curve at half-maximal effect.

The compounds below were run on AA1029 (assay: qHTS profiling for inhibitors of Plasmodium falciparum proliferation (AID 504749; also: nearly all actives have a fitted effect of over 60% in size)). Conditions: P. falciparum in erythrocytes, SYBR Green DNA, 72 h; series mostly up to 28.7 µM.
Method in brief: (§1)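 Infected RBCs, 0.3% parasitemia/2.5% Hct final; cpd 72 h, 37 C, 5% CO2; lysis buffer with saponin/triton/SYBR Green I, o/n RT dark; FI 485/535; norm. to artemisinin (0.29 uM) and DMSO.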
C[C@@H]1C(=O)NC2=Nc3cccc(Cl)c3CN21 was tested, and the Potency was “inactive”. CCCCC(CC)CN=C(N)NC(N)=NCCCCCCN=C(N)NC(N)=NCC(CC)CCCC (configuration not stated) was tested, and the Potency was 1.41 µM (active). For Cc1ccc(O)c2ncccc12, the Potency was “inactive”. For Oc1ccc(Cl)c2cccnc12, the Potency was “inactive”. CC(O)C(=O)O (configuration not stated) was tested, and the Potency was “inactive”. With O=C(Nc1ccc(Oc2ccc(Cl)cc2)c(Cl)c1)c1cc(I)cc(I)c1O the Potency was “inactive”. In the case of CO/N=C1\CN(c2nc3c(cc2F)c(=O)c(C(=O)O)cn3C2CC2)CC1CN (configuration not stated), the Potency is reported as 7.94 µM (active). For CNCCC=C1c2ccccc2CCc2ccccc21, the Potency was 4.47 µM (active). With O=C1OCCN1/N=C/c1ccc([N+](=O)[O-])o1 the Potency was 10 µM (active). With Oc1ccc(O)cc1 the Potency was “inactive”.

The compounds below were run on AS120 in the same assay as above. Conditions: P. falciparum in erythrocytes, SYBR Green DNA, 72 h; series mostly up to 28.7 µM.
Method in brief: as §1
With CC[N+](CC)(CCNC(=O)C(=O)NCC[N+](CC)(CC)Cc1ccccc1Cl)Cc1ccccc1Cl the Potency was 1 µM (active). In the case of O=C1[C@H]2CCCC[C@H]2C(=O)N1CCCCN1CCN(c2nsc3ccccc23)CC1, the Potency is reported as “inactive”. COc1ccc(C2C(=O)c3ccccc3C2=O)cc1 was tested, and the Potency was “inactive”. For CCN(CC)CCNC(=O)COc1ccc(Cl)cc1, the Potency was 12.6 µM (active). O=C(N/N=C/c1ccccc1O)c1ccncc1 was tested, and the Potency was 4.47 µM (active). In the case of CCCCc1nc(Cl)c(CO)n1Cc1ccc(-c2ccccc2-c2nn[nH]n2)cc1, the Potency is reported as 8.91 µM (active). In the case of CCCCCCCCCCCCCCCCCC(=O)OCC(O)CO (configuration not stated), the Potency is reported as “inactive”. In the case of CC(=O)OCC(=O)[C@@]1(OC(C)=O)[C@@H](C)C[C@H]2[C@@H]3C[C@H](F)C4=CC(=O)C=C[C@]4(C)[C@@]3(F)[C@@H](O)C[C@@]21C, the Potency is reported as “inactive”. In the case of C=C(CC)C(=O)c1ccc(OCC(=O)O)c(Cl)c1Cl, the Potency is reported as 12.6 µM (active). COc1cccc(CCc2ccccc2OCC(CN(C)C)OC(=O)CCC(=O)O)c1 (configuration not stated) was tested, and the Potency was 4.47 µM (active). In the case of CCOc1ccc(Cc2nccc3cc(OCC)c(OCC)cc23)cc1OCC, the Potency is reported as “inactive”. For CN1CCC[C@@H]1c1cccnc1, the Potency was “inactive”. CCCCCCCCCCCCCCNCCO was tested, and the Potency was 12.6 µM (active). In the case of C[C@@H]1CN(CCCn2c3ccccc3c3ccccc32)C[C@H](C)N1, the Potency is reported as 12.6 µM (active). For CCN(CC)C(=O)/C(C#N)=C/c1cc(O)c(O)c([N+](=O)[O-])c1, the Potency was “inactive”. c1ccc(-c2ccc(C(c3ccccc3)n3ccnc3)cc2)cc1 (configuration not stated) was tested, and the Potency was 3.98 µM (active). For CC(C)COC(=O)c1ccc(N)cc1, the Potency was “inactive”. In the case of CN(C)C(=S)SC(=S)N(C)C, the Potency is reported as 12.6 µM (active). For CC(C)NC[C@@H](O)COc1cccc2ccccc12, the Potency was 8.91 µM (active). For C[C@@H]1C(=O)NC2=Nc3cccc(Cl)c3CN21, the Potency was “inactive”. For CCCCC(CC)CN=C(N)NC(N)=NCCCCCCN=C(N)NC(N)=NCC(CC)CCCC (configuration not stated), the Potency was 0.891 µM (active). For Oc1ccc(Cl)c2cccnc12, the Potency was “inactive”. Cc1cccc(C)c1NC(=O)CN1CCN(CCCC(c2ccc(F)cc2)c2ccc(F)cc2)CC1 was tested, and the Potency was 3.98 µM (active). For CC(O)C(=O)O (configuration not stated), the Potency was “inactive”. In the case of CN(C)CC/C=C1\c2ccccc2Sc2ccc(Cl)cc21, the Potency is reported as 11.2 µM (active).

These compounds were tested on ATS189 in the same assay as above. Conditions: P. falciparum in erythrocytes, SYBR Green DNA, 72 h; series mostly up to 28.7 µM.
Method in brief: as §1
In the case of CCN(CC)CCOc1ccc(C(O)(Cc2ccc(Cl)cc2)c2ccc(C)cc2)cc1 (configuration not stated), the Potency is reported as 11.2 µM (active). With CC[N+](CC)(CCNC(=O)C(=O)NCC[N+](CC)(CC)Cc1ccccc1Cl)Cc1ccccc1Cl the Potency was 2.24 µM (active). With O=C1[C@H]2CCCC[C@H]2C(=O)N1CCCCN1CCN(c2nsc3ccccc23)CC1 the Potency was “inactive”. For COc1ccc(C2C(=O)c3ccccc3C2=O)cc1, the Potency was “inactive”. With CCCCCCCCCCCCCCCCCC(=O)OCC(O)CO (configuration not stated) the Potency was “inactive”. With CC(=O)OCC(=O)[C@@]1(OC(C)=O)[C@@H](C)C[C@H]2[C@@H]3C[C@H](F)C4=CC(=O)C=C[C@]4(C)[C@@]3(F)[C@@H](O)C[C@@]21C the Potency was “inactive”. In the case of COc1cccc(CCc2ccccc2OCC(CN(C)C)OC(=O)CCC(=O)O)c1 (configuration not stated), the Potency is reported as 5.62 µM (active). CCOc1ccc(Cc2nccc3cc(OCC)c(OCC)cc23)cc1OCC was tested, and the Potency was “inactive”. CN1CCC[C@@H]1c1cccnc1 was tested, and the Potency was “inactive”. In the case of CN1CCN(CCCN2c3ccccc3Sc3ccc(S(=O)(=O)N(C)C)cc32)CC1, the Potency is reported as 3.55 µM (active). CCCCCCCCCCCCCCCC[N+](C)(C)CCN(Cc1ccc(OC)cc1)c1ncccn1 was tested, and the Potency was “inactive”. With CCN(CC)C(=O)/C(C#N)=C/c1cc(O)c(O)c([N+](=O)[O-])c1 the Potency was “inactive”. For c1ccc(-c2ccc(C(c3ccccc3)n3ccnc3)cc2)cc1 (configuration not stated), the Potency was 8.91 µM (active). For CC(C)COC(=O)c1ccc(N)cc1, the Potency was “inactive”. For CC(C)NC[C@@H](O)COc1cccc2ccccc12, the Potency was 10 µM (active). With C[C@@H]1C(=O)NC2=Nc3cccc(Cl)c3CN21 the Potency was “inactive”. CCCCC(CC)CN=C(N)NC(N)=NCCCCCCN=C(N)NC(N)=NCC(CC)CCCC (configuration not stated) was tested, and the Potency was 3.16 µM (active). With Cc1ccc(O)c2ncccc12 the Potency was “inactive”. In the case of Oc1ccc(Cl)c2cccnc12, the Potency is reported as “inactive”. In the case of CC(O)C(=O)O (configuration not stated), the Potency is reported as “inactive”. For O=C(Nc1ccc(Oc2ccc(Cl)cc2)c(Cl)c1)c1cc(I)cc(I)c1O, the Potency was “inactive”. With Oc1ccc(O)cc1 the Potency was “inactive”.
